Rows were chosen to be rich in hits. Some 19% of all compounds tested hit in one or more screens of this group.
KB-V1 MDR tox – qHTS assay for MDR1-selective chemotherapeutics: Primary screen using the drug-selected MDR subline cells KB-V1. KB-V1 MDR cells viability, CellTiter-Glo, 72 h. Potency, µM (top dose mostly 46.1 µM), most hits filed as cytotoxic. 400,000 compounds, 3.4% hits; also: nearly all actives have a fitted effect of over 60% in size
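In this primary screen, KB-V1 cells overexpressing P-gp are incubated with library compounds (lowest to highest concentration) for 72 h at 37 degrees C before a luminescent ATP viability read.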
DT40 TDP1 no CPT – qHTS for Inhibitors of human tyrosyl-DNA phosphodiesterase 1 (TDP1): qHTS in cells in absence of CPT. DT40 Tdp1-/- hTDP1 cells, no CPT, ATP luminescence, 48 h. Potency, µM (highest dose often 46.2 µM), inactives show at the top dose activity change, negative = growth inhibition, hits mostly inhibitors. 420,000 compounds, 15% hits. AID 686978, 2013; also: nearly all actives have a fitted effect of over 55% in size
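Chicken DT40 Tdp1-/- cells stably complemented with human TDP1 were seeded at 400 cells/well with DMSO in place of 20 nM camptothecin. After compound pinning, cells grew at least 48 hr at 37 °C; viability read by CellTiter-Glo luminescence.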
DT40 TDP1 CPT – qHTS for Inhibitors of human tyrosyl-DNA phosphodiesterase 1 (TDP1): qHTS in cells in presence of CPT; chicken DT40 Tdp1-/-;hTDP1 cells + 20 nM CPT, ATP luminescence, 48 h; Potency, µM (top dose mostly 46.2 µM), without a hit: top-dose activity change, negative = growth inhibition, usual class: inhibitors; 420,000 compounds, 12% hits; AID 686979, 2013; also: nearly all actives have a fitted effect of over 55% in size
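Chicken DT40 Tdp1-/- cells stably complemented with human TDP1 were seeded at 400 cells/well in medium containing 20 nM camptothecin, exposed to pin-transferred compounds, and grown at 37 °C for at least 48 hr. Viability was read as ATP luminescence.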
HT1080 IDH1KD tx – qHTS for induction of synthetic lethality in tumor cells producing 2HG: qHTS for the HT-1080-IDH1KD cell line | HT-1080 IDH1 knockdown viability, ATP luminescence, 48 h | Potency, µM (highest dose often 46.1 µM), inactives show at the highest dose activity, negative = toxicity, actives largely listed as cytotoxic | 360,000 compounds, 2% hits;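 also: 0% = DMSO wells and -100% = cell-free medium wells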
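Luminescent ATP read-out (CellTiter-Glo, 10 min at room temperature) after 48 h compound exposure at 37 °C gave viability of IDH1-knockdown HT-1080 cells. Activity was normalised to DMSO and cell-free wells, then fitted as concentration-response curves.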
KB-3-1 tox – qHTS assay for MDR1-selective chemotherapeutics: Primary screen using the parental adenocarcinoma cell KB-3-1 | KB-3-1 viability, CellTiter-Glo ATP luminescence, 72 h | Potency, µM (doses to about 46.1 µM), actives largely listed as cytotoxic | 400,000 compounds, 1.4% hits | AID 1347075, 2019; also: nearly all actives have a fitted effect of over 60% in size
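72 h, 37 °C compound treatment of KB-3-1 parental cells; CellTiter-Glo added, 10 min, luminescence read. Data corrected against DMSO-only plates and normalized before curve fitting.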
HT1080-NT tox – qHTS for induction of synthetic lethality in tumor cells producing 2HG: qHTS for the HT-1080-NT fibrosarcoma cell line; Potency, µM (series often up to 46.1 µM), inactives show at the highest dose activity, negative = less viability, actives largely listed as cytotoxic; HT-1080-NT fibrosarcoma viability, CellTiter-Glo ATP luminescence, 48 h; AID 686970, 2013; 360,000 compounds, 1.6% hits;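 also: NT is the 2HG producing partner of a matched IDH1 knockdown line; 0% = DMSO-treated cells and -100% = media-only wells without cells; nearly all actives have a fitted effect of over 55% in size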
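750 cells/well, RPMI + 5% FBS; 2 h settle, compound pin-transfer, 48 h at 37 degrees C. CellTiter-Glo 10 min RT, luminescence. Normalized to DMSO and media-only wells.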
* hit, by the source's call; i = inactive; ? = inconclusive; nt = no result given; ! = a repeat was not active; [ ] = remark or other dose. Calls follow the shape of the dose curve; as a rule, active = well fitted curve in the direction sought with a large enough effect; inconclusive = small, poorly fitted or top-dose-only effect, or another doubt; inactive = no such curve, though single readings can be large; an effect the other way counts as inactive or inconclusive. Unless noted, % is scaled to controls: 0 for no effect and ±100 for the full control effect; potency is read from the fitted curve at half-maximal effect.

SMILES	KB-V1 MDR tox	DT40 TDP1 no CPT	DT40 TDP1 CPT	HT1080 IDH1KD tx	KB-3-1 tox	HT1080-NT tox
O=C1CN(C(=O)COC(=O)CCSc2ccccc2Cl)c2ccccc2N1	i	-20.7%	10.1%	12.8%	i	9.4%
O=C(O)c1cc(O)c2c(c1)C(=O)c1cc(O)cc(O)c1C2=O	i	14.6µM*!	13µM*!	-16.6%	i	-5.1%
COCC(=O)Nc1cc(C(=O)N2CC3(C)CC2CC(C)(C)C3)c2c(c1)nc(-c1ccncc1)n2C (stereo not drawn)	nt	-2.5%	12.3%[9.04 µM]	nt	nt	nt
O=C(Nc1nnc(S(=O)(=O)N2CCCc3ccccc32)s1)c1ccccc1Br	i	?	?	nt	i	nt
COCCNC(=O)C1(C)CCN(C(=O)c2sc(-c3ccccc3)nc2C)C1 (stereo not drawn)	i	-6.6%	-6.3%	24.9%	i	17.5%
CCC(C)[C@H]1CN=C(N)N1CC1CCCCC1 (stereo partly drawn)	i	2.31µM*	2.59µM*	-8.4%	?	-5.1%
COc1ccc(CCNC(=O)C(=O)NCC2OCCN2S(=O)(=O)c2ccc3c(c2)OCCO3)cc1 (stereo not drawn)	nt	16.4µM*	20.6µM*	-2.1%	nt	-0.7%
O=C(Nc1cccc(-c2nc3ccccc3o2)c1)c1cccc2c(Cl)cccc12	i	nt	nt	nt	i	nt
Cc1nn(-c2ccccc2)nc1C(=O)Nc1cccc(C(=O)NC2CC2)c1	?	14.6µM*	?	5.2%	i	5.8%
Cc1cc(Nc2ccc(Br)c(C)c2)n2nc(-c3ccco3)nc2n1	?	20.6µM*	?	nt	i	nt
Cc1ccc(O)c(Nc2c3ccccc3nc3ccccc23)c1	i	?	16.4µM*	16.4µM*	i	23.1µM*
CCN(CC)C(=O)C1=C(C)N(CCCOC)C(=O)C(CC(=O)NC(c2ccccc2)c2ccccc2)C1 (stereo not drawn)	i	7.31µM*	5.8µM*	-0.5%	i	0.3%
O=C(c1cccs1)N1CCCC(c2nc3c(nnn3Cc3ccccc3)c(=O)[nH]2)C1 (stereo not drawn)	i	10.7%	?	0.1%	i	-2.0%
COc1ccc(C2C=C(c3ccccc3)Nc3nc(NS(=O)(=O)c4ccccc4)nn32)cc1 (stereo not drawn)	i	?	?	nt	i	nt
O=C1CN(C(=O)CSc2nc3cc(Cl)ccc3c(=O)n2Cc2ccccc2)c2ccccc2N1	i	?	?	-9.8%	i	-8.2%
Cc1ccc(CNC(=O)Cn2ncc3c(C)n(Cc4ccc(Cl)cc4)c(C)c3c2=O)cc1	i	?	?	nt	i	nt
COc1ccc(OC)c(/C=C/c2cc3ccccc3c[n+]2C)c1	i	2µM*	2.82µM*	nt	?	nt
Cc1ccc(NC2CCCN(C(=O)c3cc(C(C)C)nn3C)C2)cc1C (stereo not drawn)	?	-14.0%	-14.7%	-8.1%	i	-5.6%
CCn1cc(C(=O)NCCCN(CC(C)C)CC(C)C)c(=O)c2cc(S(=O)(=O)N(C)C3CCCCC3)ccc21	i	?	?	0.3%	i	-5.5%
O=C(Nc1ccncc1)c1ccc(S(=O)(=O)Nc2ccccc2)cc1	i	11.6µM*	14.6µM*	-13.9%	i	-25.8%
COCCNC(=O)Cn1nc(-c2ccccc2F)ccc1=O	i	-5.2%	-15.6%	12.0%	i	10.6%
O=C(c1ccc(S(=O)(=O)N2CCCCC2)cc1)N1CCc2ccccc2C1	?	?	?	-9.0%	i	-8.6%
Cc1cc2nc(C3CCN(Cc4nnnn4Cc4cccs4)CC3)[nH]c2cc1C	i	6.31µM*	3.55µM*	1.26µM*	?	?
CC1CCCN(c2ccc(C(=O)Nc3nnc(C4CC4)s3)cc2[N+](=O)[O-])C1 (stereo not drawn)	i	-1.1%	4.5%	7.5%	i	6.5%
CCCCCn1c(SCC#N)nc2cc(C(=O)NCC3CCCO3)ccc2c1=O (stereo not drawn)	i	23.1µM*	?	-0.3%	i	-0.5%
SMILES	KB-V1 MDR tox	DT40 TDP1 no CPT	DT40 TDP1 CPT	HT1080 IDH1KD tx	KB-3-1 tox	HT1080-NT tox
COc1ccccc1C(=O)NCC(=O)OC(C)C(=O)NC1CCCCC1C (stereo not drawn)	i	-12.3%	-9.0%	-1.0%	i	1.3%
CCC1Oc2ccc(C)cc2N(CC(=O)N(Cc2ccc3c(c2)OCO3)CC2CCCO2)C1=O (stereo not drawn)	6.51µM*	?	?	-9.3%	i	-0.5%
CCOCCCNC(=O)C(c1ccc(C)cc1)N(Cc1ccc2c(c1)OCO2)C(=O)c1ccc(NC(C)=O)cc1 (stereo not drawn)	i	?	14.6µM*	nt	i	nt
Cc1nc2ccccc2n1CC(O)COC1CCCCC1 (stereo not drawn)	16.4µM*	20.6µM*	18.4µM*	-0.7%	i	-5.9%
O=C(/C=C/c1ccccc1[N+](=O)[O-])N1CCc2ccccc2C1	?	16.4µM*	?	-9.6%	i	-4.1%
CC(C)c1ccc(C2c3c(-c4ccccc4O)n[nH]c3C(=O)N2Cc2ccncc2)cc1 (stereo not drawn)	?	?	?	nt	i	nt
O=[N+]([O-])c1ccc(S(=O)(=O)N2CCN(Cc3c[nH]c4ccccc34)CC2)cc1	20.6µM*	?	?	5.0%	i	-19.6%
COC(=O)c1ccc(CSc2ccc3nnc(-c4ccccn4)n3n2)o1	i	?	-12.6%	0.9%	i	14.3%
O=Nc1c(O)n(Cc2cccc(Cl)c2)c2ccccc12	i	-28.0%	0.6%	18.4µM*	i	14.6µM*
CCN(c1ccccc1)S(=O)(=O)c1ccc(C(=O)NC2CCN(Cc3ccccc3)CC2)cc1	?	7.31µM*	8.2µM*	?	16.4µM*	-16.6%
CCCCN1C[C@H](CSC)[C@@H](CC(=O)Nc2ccc(Br)cc2)C1=O	?	23.1µM*	?	-0.9%	i	-0.3%
Cc1ccc(-n2cc(-c3ccccc3)c3c(N4CCCCC4)ncnc32)cc1	nt	23.1µM*	20.6µM*	nt	nt	nt
CC1CC(C)CN(S(=O)(=O)c2ccc(Oc3ccc([N+](=O)[O-])cc3)cc2)C1 (stereo not drawn)	13µM*	?	?	2.2%	?	7.6%
COc1ccc(CCNC(=O)CN2C(=O)COc3ccc(S(=O)(=O)N4CCCC4)cc32)c(OC)c1	i	16.4µM*!	18.4µM*!	8.7%	i	-1.0%
CCCN1C2CCCC1CC(NC(=S)Nc1cccc(C)c1C)C2 (stereo not drawn)	i	?	-18.3%	-7.7%	i	-13.3%
